# NPC1 promoter act = activates the NPC1 promoter | Potency, µM (doses to about 9.22 µM), inactives show at the top dose activation, usual class: activators | Huh7 NPC1 promoter luciferase reporter, 24 h | AID 485313 | actives 2.4% (n = 320,000); note: % of control where 0% means no effect; nearly all actives have a fitted effect of over 60% in size
#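 Huh7 cells stably carrying NPC1 promoter–luciferase, plated in Opti-MEM with 10% FBS for 2 h, were exposed to compound in DMSO for 24 h at 37 °C; luciferase reagent was added for 10 min and luminescence read.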
# Rab9 prom act = activates the Rab9 promoter | Huh7 Rab9 promoter-luciferase reporter, luminescence, 24 h | Potency, µM (highest dose often 9.22 µM), without a hit: at the top dose activation, negative = inhibition, actives largely listed as activators | actives 2.8% (n = 320,000); note: % of control where 0% means no effect; nearly all actives have a fitted effect of over 60% in size
#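 Luciferase signal after 10 min detection reagent at ambient indicates Rab9 promoter upregulation; stably transfected Huh7 cells were treated 24 h with compound in DMSO at 37 °C, 5% CO2.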
# SMN2 splice enh = enhancers of SMN2 splice variant expression; HEK293 SMN2-luciferase splicing reporter, luminescence, 30-36 h; actives 2.8% (n = 210,000); AID 1458; Potency, µM (highest dose often 46.1 µM), for inactives: at the top dose activity change, positive = activation, usual class: activators; note: % of control where 0% means no effect; nearly all actives have a fitted effect of over 55% in size
#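 qHTS luciferase splicing reporter: luminescence rises when SMN2 exon 7 is included in transfected HEK293 cells. Compound exposure lasted 30-36 h at 37C, with 4.5 mM final sodium butyrate as control, followed by a ONE-Glo read.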
# FLuc modulator = counter-screen for miR-21 project: firefly luciferase inhibitors or activators | AID 588342 | purified FLuc, Km substrates, luminescence inhibition | Potency, µM (titrated, usually from 57.5 µM), for the others: at the top dose activity change, negative = inhibition, hits mostly inhibitors | actives 6.9% (n = 360,000) | P08659;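 note: plate controls were vehicle for no effect and reference inhibitor for full effect; nearly all actives have a fitted effect of over 55% in size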
# Target sequence (P08659 whole entry, looked up): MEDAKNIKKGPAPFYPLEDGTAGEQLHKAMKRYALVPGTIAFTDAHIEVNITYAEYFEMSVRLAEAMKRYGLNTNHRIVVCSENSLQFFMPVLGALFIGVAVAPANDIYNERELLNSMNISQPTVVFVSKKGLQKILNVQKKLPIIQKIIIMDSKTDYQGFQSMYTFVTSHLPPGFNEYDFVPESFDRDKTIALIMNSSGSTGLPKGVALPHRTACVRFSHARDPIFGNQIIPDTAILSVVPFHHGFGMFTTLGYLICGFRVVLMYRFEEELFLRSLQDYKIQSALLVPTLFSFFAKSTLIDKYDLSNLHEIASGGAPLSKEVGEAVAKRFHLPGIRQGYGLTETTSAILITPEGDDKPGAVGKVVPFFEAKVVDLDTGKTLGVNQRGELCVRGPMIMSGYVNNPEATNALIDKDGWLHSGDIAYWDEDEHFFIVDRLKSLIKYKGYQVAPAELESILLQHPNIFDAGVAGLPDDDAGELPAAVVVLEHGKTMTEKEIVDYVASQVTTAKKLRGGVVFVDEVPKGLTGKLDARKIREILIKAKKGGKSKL
#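 Biochemical qHTS of compounds, final roughly 60 µM downward over six points, against 10 nM purified firefly luciferase using Km concentrations of substrates (10 uM D-luciferin, 10 uM ATP) in Tris acetate pH 7.5 buffer; luminescence output.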
# Luc counter = Kinase-Glo luciferase inhibition (counter-screen). actives 0.28% (n = 200,000). Potency, µM (series often up to 38.3 µM), without a hit: top-dose activity change, negative = inhibition, most hits filed as inhibitors. Kinase-Glo luciferase, ATP luminescence, 8 min. AID 1379; note: % is set by controls: 0 for no effect and ±100 for the full control effect; nearly all actives have a fitted effect of over 60% in size
#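 Inhibition of Kinase-Glo luciferase light generation was assessed at 10 uM ATP in pH 7.2 imidazole buffer, with luminescence measured after eight minutes at ambient temperature.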
# * = called active by the depositor; u = inconclusive; x = no result given; [ ] = another dose, or the depositor's remark. Shown are actives, neighbours in structure and some others; about 7.3% of the full set was active somewhere. Calls come from the whole dose curve; as a rule, active = well fitted curve in the direction sought with a large enough effect; inconclusive = small, poorly fitted or top-dose-only effect, or another doubt; inactive = no such curve, though single readings can be large; an effect the other way counts as inactive or inconclusive. Potency is the fitted concentration of half-maximal effect.
SMILES,NPC1 promoter act,Rab9 prom act,SMN2 splice enh,FLuc modulator,Luc counter
COc1ccc(CC(=O)N2N=C(c3ccncc3)CC2(O)C(F)(F)F)cc1 (centres undefined),-37%,-22%,13%,5%,1%
CC(C)(C)c1ccc(C(=O)NC(=S)NCc2cccnc2)cc1,13%,3%,-40%,24µM*,-1%
Cc1ccc(NC(=O)CCC(=O)c2ccc(F)cc2)cc1Cl,4%,1%,8%,1%,-2%
CCc1nn2c(-c3ccco3)ccnc2c1-c1ccc(F)cc1,x,x,-4%,11µM*,x
Cc1ccc(NC(=O)C2C3CCCCC32)cc1[N+](=O)[O-] (centres undefined),u,u,x,12µM*,x
CCOC(=O)c1sc(NC(=O)c2c(OC)cccc2OC)nc1C,-3%,22%,2%,4%[2.3 µM],3%
CCCCNc1nc(Oc2ccc(OCCC)nn2)nc(N(C)C)n1,x,x,-1%,4%,x
COc1ccc(-c2cc(C(=O)Nc3cc(C)nn3-c3ccccc3)no2)cc1,-5%,-5%,15%,13µM*,0%
Cc1ccc(-n2c(=O)c3ccc(C(=O)NCc4ccco4)cc3n(Cc3ccc(Cl)cc3)c2=O)cc1,x,x,-8%,-3%,x
Cc1ccc(-c2nn(-c3ccccc3)cc2/C=C/C(=O)O)o1,-2%,-1%,2%,24µM*,1%
COc1ccc(C(=O)Nc2nc(CC(=O)NCc3ccc(F)cc3)cs2)cc1,24%,u,x,u,x
O=C(COc1ccccc1[N+](=O)[O-])Nc1ccc(Br)cc1,u,3.2µM*,x,9.5µM*,x
O=C(Cn1cnc2nc3c(cc2c1=O)CCCC3)N1CCN(c2ccccc2)CC1,x,x,x,-1%,x
Cc1ccc(-c2ccc3nnc(SCC(=O)NCC4CCCO4)n3n2)cc1 (centres undefined),-4%,3%,-52%,2%,3%
CCOC(=O)c1c(C)oc2nc(C)nc(Nc3cc(C)cc(C)c3)c12,x,x,x,-2%,x
N/C(=N\OC(=O)c1ccc([N+](=O)[O-])cc1)c1cccnc1,-1%,-5%,x,2.7µM*,x
O=C(/C=C\Nc1ccc2c(c1)OCO2)c1ccc(Cl)s1,0.4µM*,0.32µM*,3.5µM*,0.24µM*,-8%
CN1c2ccccc2C(O)=C(C(=S)Nc2ccc(Cl)cc2)S1(=O)=O,-2%,-6%,-18%,19µM*,5%
Nc1c(N=Nc2ccccc2F)c(=O)[nH]n1-c1ccccc1,u,u,20%,3.8µM*,-21%
O=C(CC(C(=O)O)c1ccccc1)c1cccs1 (centres undefined),0%,8%,x,3%,x
CN(Cc1ccc(F)cc1)C(=O)CNC(=O)c1cccs1,6%,2%,x,0%,x
CCC(C(=O)Nc1cc(Cl)ccc1OC)n1nc(-c2ccccc2)ccc1=O (centres undefined),x,x,0%,-13%,x
CC(Oc1ccccc1)C(=O)Nc1cccc(-c2cn3cccnc3n2)c1 (centres undefined),x,x,x,-13%,x
C=CCn1c(SCC(=O)NC2CCS(=O)(=O)C2)nnc1-c1cc2c(s1)CCC(CC)C2 (centres undefined),20%,25%,29%,11µM*,3%
Cc1ccc2c(c1C)NC(=O)C21N2CCCC2C(C(=O)c2ccc3ccccc3c2)C12C(=O)Nc1ccccc12 (centres undefined),0%,12%,x,9.5µM*,x
SMILES,NPC1 promoter act,Rab9 prom act,SMN2 splice enh,FLuc modulator,Luc counter
Cc1ccc(Nc2nnc(-c3ccc(C)c(S(=O)(=O)N4CCOCC4)c3)c3ccccc23)cc1,x,x,-7%,u,x
O=C(c1cnn(C(=O)c2ccc(O)cc2)c1)c1ccccc1O,2%,0%,-6%,3.8µM*,-10%
NC(=O)c1ccsc1NC(=O)CSc1ccccc1F,u,u,u,21µM*,-4%
O=C(O)c1ccc(SSc2ccc(C(=O)O)cn2)nc1,x,x,-9%[9.22 µM],x,-11%[7.66 µM]
COc1ccc(CCNC(=O)CCCCn2c(=O)c3ccccc3n(Cc3cccc(C)c3)c2=O)cc1OC,x,x,-5%,-4%,x
COc1ccc(C2=NCCn3nc4cc([N+](=O)[O-])ccc4c32)cc1,8%,0%,x,3%,x
COc1ccc(/C=C/C=C2\N=C(SC)SC2=O)cc1,25%,18%,x,5.4µM*,-27%
Cc1csc(NC(=O)c2ccccc2[N+](=O)[O-])n1,-1%,4%,-5%,2%,-2%
CN=c1scc(C)n1/N=C/c1cc(Br)c(O)c(OC)c1,2%,26%,u,17µM*,-2%
COc1ccc(OC)c(NC(=O)c2cc3cc(C)ccc3n2C)c1,x,x,x,-2%,x
CC(=O)Nc1ccc(NC(=O)C/C(C)=N/NC(=O)c2cccc3ccccc23)cc1,-11%,-6%,x,15µM*,x
CC(NC(=O)c1ccccc1NC(=O)c1ccco1)C(=O)O (centres undefined),0.56µM*,0.32µM*,0.32µM*,21µM*,1%
Cc1cc(N=Nc2ccc(Cl)cc2)cc(CN2CCOCC2)c1O,-4%,0%,x,17µM*,x
Cc1ccc(-c2n[nH]c3c2C(c2ccc(C(C)(C)C)cc2)NC3=O)cc1 (centres undefined),x,x,5%,-5%,x
COc1ccc(CNc2ncnc3onc(-c4ccc(F)cc4)c23)cc1,x,x,x,-7%,x
Cc1cc(NC(=O)COC(=O)c2cc3c(s2)CCC(C)C3)no1 (centres undefined),8%,-3%,-12%,0%,1%
O=C(Nc1ccccc1)c1ccc(NCC2CCCO2)c([N+](=O)[O-])c1 (centres undefined),u,u,18µM*,u,-1%
Cc1cccc(-n2nc(C)c(C(=O)Nc3cc(C)ccc3C)c2-n2cccc2)c1,x,x,x,-10%,x
CCn1c(-c2ccc(F)cc2)cnc1SCC(=O)N1CCCCC1C (centres undefined),u,u,1%,11µM*,-4%
Fc1ccc(-n2nnc(-c3nccs3)n2)cc1,0.5µM*,0.5µM*,x,3.4µM*,x

# Assay outcomes deposited in PubChem by National Center for Advancing Translational Sciences (NCATS).
